Results reported in PubChem BioAssay (EPA / NIEHS).
Active and inactive are the calls of the source. The calls were made as follows: active = hit-call score of the fitted dose curve at least 0.9, where 1 is the maximum; inactive = score below 0.9.

Key:
[1] = ATG_DR4_LXR_CIS: Attagene CIS-FACTORIAL HepG2 Assay for human Liver X Receptor (LXR), DR4 submotif (AID 2282929); conditions: HepG2 Attagene DR4 cis-reporter, mRNA transcription; AC50: actives raise or lower the signal unless noted; outcome: actives raise or lower the signal unless noted
Method in brief: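 HepG2, transient MRTU transfection, cis-element (DR4) promoter; 24 h compound exposure; total RNA → oligo(dT) RT → PCR → 6-FAM primer extension → HpaI cut → CE. Gain/loss vs DMSO, bidirectional fit.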

[2] = biological target: Aryl hydrocarbon receptor (Homo sapiens) (UniProt P35869); experiment: ATG_Ahr_CIS: Attagene CIS-FACTORIAL HepG2 Assay for human Aryl Hydrocarbon Receptor (Ahr) (AID 2282930); conditions: HepG2 AhR cis-factorial reporter transcription; actives raise or lower the signal
Aryl hydrocarbon receptor (Homo sapiens), sequence (P35869 whole entry, looked up): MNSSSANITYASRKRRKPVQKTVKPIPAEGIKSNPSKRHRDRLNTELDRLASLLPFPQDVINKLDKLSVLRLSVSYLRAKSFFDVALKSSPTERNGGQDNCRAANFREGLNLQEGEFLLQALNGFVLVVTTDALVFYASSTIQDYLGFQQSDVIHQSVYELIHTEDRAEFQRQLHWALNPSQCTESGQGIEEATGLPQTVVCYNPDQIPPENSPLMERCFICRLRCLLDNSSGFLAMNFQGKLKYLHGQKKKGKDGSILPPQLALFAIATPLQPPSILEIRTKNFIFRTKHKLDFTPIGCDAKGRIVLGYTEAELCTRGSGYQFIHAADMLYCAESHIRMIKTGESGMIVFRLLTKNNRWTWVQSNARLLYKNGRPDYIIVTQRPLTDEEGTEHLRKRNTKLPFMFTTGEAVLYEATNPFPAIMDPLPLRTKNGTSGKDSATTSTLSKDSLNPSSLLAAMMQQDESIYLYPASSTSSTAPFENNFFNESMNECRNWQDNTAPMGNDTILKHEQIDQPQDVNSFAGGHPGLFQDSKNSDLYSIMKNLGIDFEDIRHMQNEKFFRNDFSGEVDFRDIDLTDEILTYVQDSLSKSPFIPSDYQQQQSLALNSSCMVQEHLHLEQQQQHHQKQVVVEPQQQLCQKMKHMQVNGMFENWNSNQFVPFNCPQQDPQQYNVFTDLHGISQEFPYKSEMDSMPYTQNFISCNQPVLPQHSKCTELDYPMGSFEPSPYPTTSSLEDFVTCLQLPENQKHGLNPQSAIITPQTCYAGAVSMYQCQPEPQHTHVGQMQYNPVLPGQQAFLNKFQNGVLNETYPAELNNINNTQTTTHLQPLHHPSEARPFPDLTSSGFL
Method in brief: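 HepG2 cells transiently transfected with cis-element-driven multiplexed reporter transcription units; endogenous transcription factor activity measured as reporter mRNA 24 h after dosing. RT-PCR, 6-FAM labelling, HpaI digestion, capillary electrophoresis; bidirectional fitting versus DMSO baseline.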

[3] = ATG_AP_2_CIS: Attagene CIS-FACTORIAL HepG2 Assay for human Activator Protein 2 (AP-2) (AID 2282932); conditions: HepG2 AP-2 cis-reporter, Attagene transcription factor profiling; AC50: actives raise or lower the signal unless noted; outcome: actives raise or lower the signal unless noted
Method in brief: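 Bidirectional curve fitting against DMSO was applied to reporter mRNA signals from HepG2 cells 24 h after dosing. Cis-promoter reporter units, transiently transfected, were read by RT-PCR plus capillary electrophoresis.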

[4] = ATG_BRE_CIS: Attagene CIS-FACTORIAL HepG2 Assay for human Bone Morphogenetic Protein (BMP) Response Element (BRE) (AID 2282933); conditions: HepG2 BMP response element reporter, Attagene transcription factor profiling; actives raise or lower the signal
Method in brief: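 HepG2 cells transiently transfected with multiplexed cis-element reporter units were dosed with chemical for 24 h. Reporter mRNA was measured by RT-PCR with fluorescent labelling, HpaI digestion and capillary electrophoresis; bidirectional fitting relative to DMSO.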

[5] = biological target: Retinoic acid receptor alpha (Homo sapiens) (UniProt P10276); experiment: ATG_DR5_RAR_CIS: Attagene CIS-FACTORIAL HepG2 Assay for human Retinoic Acid Receptor Alpha (RARE), DR5 submotif (AID 2282934); conditions: HepG2 Attagene cis-factorial RARE DR5 reporter, mRNA; actives raise or lower the signal;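 as to AC50: reporter responds to endogenous RAR alpha beta and gamma in HepG2 not RARA alone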
Retinoic acid receptor alpha (Homo sapiens), sequence (P10276 whole entry, looked up): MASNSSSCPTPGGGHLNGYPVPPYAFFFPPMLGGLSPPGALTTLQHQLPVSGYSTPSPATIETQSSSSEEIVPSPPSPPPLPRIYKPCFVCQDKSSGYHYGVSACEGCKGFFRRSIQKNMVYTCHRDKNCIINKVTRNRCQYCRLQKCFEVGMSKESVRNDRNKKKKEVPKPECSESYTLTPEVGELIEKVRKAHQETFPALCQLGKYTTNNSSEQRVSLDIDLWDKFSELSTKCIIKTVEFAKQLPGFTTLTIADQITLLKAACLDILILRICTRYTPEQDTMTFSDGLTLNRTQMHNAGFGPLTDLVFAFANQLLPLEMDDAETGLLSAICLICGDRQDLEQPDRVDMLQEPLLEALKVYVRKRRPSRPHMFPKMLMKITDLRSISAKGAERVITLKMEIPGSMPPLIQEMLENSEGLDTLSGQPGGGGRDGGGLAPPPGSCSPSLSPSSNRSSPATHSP
Method in brief: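 HepG2 cells transiently transfected with multiplexed reporter units under cis (DR5 RARE) promoters, so endogenous transcription factor activity is measured. After 24 h compound exposure, reporter mRNA is quantified by RT-PCR with fluorescent labelling and capillary electrophoresis; bidirectional fitting versus DMSO.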

[6] = biological target: Transcription factor E2F1 (Homo sapiens) (UniProt Q01094); experiment: ATG_E2F_CIS: Attagene CIS-FACTORIAL HepG2 Assay for human E2F Transcription Factor 1 (AID 2282935); conditions: HepG2 Attagene cis-reporter, E2F reporter RNA transcripts; actives raise or lower the signal
Transcription factor E2F1 (Homo sapiens), sequence (Q01094 whole entry, looked up): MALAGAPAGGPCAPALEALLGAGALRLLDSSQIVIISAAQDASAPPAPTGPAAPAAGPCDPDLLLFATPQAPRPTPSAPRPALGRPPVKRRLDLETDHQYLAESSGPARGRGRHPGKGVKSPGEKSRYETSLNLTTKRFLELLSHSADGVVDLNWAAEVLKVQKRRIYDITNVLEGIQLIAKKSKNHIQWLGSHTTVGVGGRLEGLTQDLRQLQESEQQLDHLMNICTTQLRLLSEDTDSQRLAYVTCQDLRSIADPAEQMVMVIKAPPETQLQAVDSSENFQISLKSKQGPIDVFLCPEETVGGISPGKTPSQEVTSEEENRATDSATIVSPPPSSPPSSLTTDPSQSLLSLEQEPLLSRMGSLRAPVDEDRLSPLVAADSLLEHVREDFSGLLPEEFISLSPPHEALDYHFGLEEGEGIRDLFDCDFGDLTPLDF
Method in brief: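 Multiplexed cis-reporter assay: HepG2, transient transfection, 24 h dosing, mRNA quantitation by labeled RT-PCR and CE.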

[7] = ATG_E_Box_CIS: Attagene CIS-FACTORIAL HepG2 Assay for human Enhancer Box (E-box) (AID 2282936); conditions: HepG2 E-box cis-reporter transcription, actives raise or lower the signal
Method in brief: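 Multiplexed CIS reporter system in transiently transfected HepG2 cells measures native transcription factor activity. Reporter RNA after 24 h exposure is profiled by RT-PCR-capillary electrophoresis.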

[8] = ATG_M_61_CIS: Attagene CIS-FACTORIAL HepG2 Assay for M61 Transcription Factor (Internal Marker) (AID 2282937); conditions: HepG2 Attagene CIS-FACTORIAL M61 internal marker reporter; actives raise or lower the signal
Method in brief: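 Human liver HepG2, transient MRTU transfection (cis promoter elements), 24 h compound. Total RNA → oligo(dT) RT → PCR → FAM label → HpaI → CE. Internal background marker; bidirectional fitting, DMSO = baseline.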

[9] = ATG_EGR_CIS: Attagene CIS-FACTORIAL HepG2 Assay for human Early Growth Response 1 (EGR1) (AID 2282938); conditions: HepG2 Attagene CIS-FACTORIAL EGR reporter mRNA; actives raise or lower the signal
Method in brief: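 Transient transfection of human HepG2 with multiple cis-regulated reporter units, chemical exposure 24 h, total RNA isolated. Reverse transcription, PCR, fluorescent labelling and capillary electrophoresis quantify reporter transcripts; activity fitted bidirectionally against DMSO.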

[10] = ATG_M_19_CIS: Attagene CIS-FACTORIAL HepG2 Assay for M19 Transcription Factor (Internal Marker) (AID 2282939); conditions: HepG2 Attagene CIS-FACTORIAL M19 internal marker reporter; actives raise or lower the signal
Method in brief: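 HepG2 cells transiently transfected with cis-regulated multiple reporter transcription units were dosed for 24 h; reporter mRNA was quantified by RT-PCR, 6-FAM primer-extension labelling, HpaI digestion and capillary electrophoresis, with bidirectional fitting against DMSO baseline.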

[11] = ATG_ERE_CIS: Attagene CIS-FACTORIAL HepG2 Assay for Estrogen Response Element (ERE) (AID 2282940); conditions: HepG2 ERE cis-reporter, Attagene RNA transcript; actives raise or lower the signal
Method in brief: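 HepG2 cells transiently transfected with cis-promoter-driven multiplexed reporter transcription units report endogenous TF activity. After 24 h compound exposure, reporter mRNA is quantified by RT-PCR with capillary electrophoresis fluorescence; bidirectional fitting versus DMSO baseline.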

[12] = ATG_Ets_CIS: Attagene CIS-FACTORIAL HepG2 Assay for human Erythroblast Transformation Specific (ETS) (AID 2282941); conditions: HepG2 ETS cis-reporter transcription; AC50: actives raise or lower the signal unless noted; outcome: actives raise or lower the signal unless noted
Method in brief: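 After transient cis-reporter transfection, HepG2 cells receive test chemical for 24 h. Reporter mRNA levels, measured by RT-PCR and capillary electrophoresis fluorescence, are analysed bidirectionally relative to the DMSO baseline.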

[13] = biological target: Hepatocyte nuclear factor 3-beta (Homo sapiens) (UniProt Q9Y261); experiment: ATG_FoxA2_CIS: Attagene CIS-FACTORIAL HepG2 Assay for human Forkhead box A2 (FOXA2) (AID 2282942); conditions: HepG2 cis-reporter transcription factor activity, 24 h; actives raise or lower the signal
Hepatocyte nuclear factor 3-beta (Homo sapiens), sequence (Q9Y261 whole entry, looked up): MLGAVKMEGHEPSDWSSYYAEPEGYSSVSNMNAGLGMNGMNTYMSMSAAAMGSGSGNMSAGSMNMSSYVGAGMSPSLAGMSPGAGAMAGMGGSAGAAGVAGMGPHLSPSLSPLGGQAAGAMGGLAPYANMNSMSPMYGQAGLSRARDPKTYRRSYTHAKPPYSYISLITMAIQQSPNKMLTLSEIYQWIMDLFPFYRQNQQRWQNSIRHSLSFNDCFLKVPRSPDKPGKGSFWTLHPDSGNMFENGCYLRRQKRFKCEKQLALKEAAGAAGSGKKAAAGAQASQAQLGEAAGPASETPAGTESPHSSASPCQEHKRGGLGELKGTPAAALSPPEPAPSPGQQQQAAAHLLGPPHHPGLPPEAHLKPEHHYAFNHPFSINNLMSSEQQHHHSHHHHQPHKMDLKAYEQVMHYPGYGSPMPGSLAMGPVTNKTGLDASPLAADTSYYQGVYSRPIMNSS
Method in brief: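 Transient MRTU transfection of HepG2 liver cells; 24 h treatment; total RNA → oligo(dT) RT → PCR → FAM primer extension → HpaI cut → CE. Bidirectional fit vs DMSO.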

[14] = ATG_FoxO_CIS: Attagene CIS-FACTORIAL HepG2 Assay for human Forkhead box O (FoxO) (AID 2282943); conditions: HepG2 Attagene cis-reporter, FoxO element, mRNA; actives raise or lower the signal
Method in brief: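 HepG2 cells transiently transfected with cis-promoter-driven multiple reporter transcription units; 24 h after chemical dosing, reporter mRNA quantified by RT-PCR, fluorescent primer extension, HpaI digestion and capillary electrophoresis. Bidirectional fitting versus DMSO baseline.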

[15] = ATG_GATA_CIS: Attagene CIS-FACTORIAL HepG2 Assay for human GATA Binding Protein (AID 2282944); conditions: HepG2 GATA cis-element reporter, Attagene multiplex mRNA; actives raise or lower the signal
Method in brief: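 HepG2 cells transiently transfected with multiplexed cis-element reporter units reflecting endogenous transcription factor activity; reporter mRNA measured after 24 h dosing by RT-PCR, 6-FAM labeling, HpaI digestion and capillary electrophoresis. Bidirectional fitting versus DMSO baseline.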

[16] = ATG_GLI_CIS: Attagene CIS-FACTORIAL HepG2 Assay for human Zinc Finger Protein GLI1 (AID 2282945); conditions: HepG2, Attagene cis-factorial reporter mRNA, GLI element; actives raise or lower the signal
Method in brief: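 HepG2 cells transiently transfected with cis-promoter multiplexed reporter units report endogenous transcription factor activity. After 24 h chemical exposure, reporter mRNA was quantified by RT-PCR, 6-FAM labelling, HpaI digestion and capillary electrophoresis, with bidirectional fitting against DMSO.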

[17] = biological target: Bile acid receptor (Homo sapiens) (UniProt Q96RI1); experiment: ATG_IR1_CIS: Attagene CIS-FACTORIAL HepG2 Assay for human Nuclear Receptor Subfamily 1 Group H Member 4 (NR1H4), IR1 submotif (AID 2282946); conditions: IR1 reporter transcription, actives raise or lower the signal
Bile acid receptor (Homo sapiens), sequence (Q96RI1 whole entry, looked up): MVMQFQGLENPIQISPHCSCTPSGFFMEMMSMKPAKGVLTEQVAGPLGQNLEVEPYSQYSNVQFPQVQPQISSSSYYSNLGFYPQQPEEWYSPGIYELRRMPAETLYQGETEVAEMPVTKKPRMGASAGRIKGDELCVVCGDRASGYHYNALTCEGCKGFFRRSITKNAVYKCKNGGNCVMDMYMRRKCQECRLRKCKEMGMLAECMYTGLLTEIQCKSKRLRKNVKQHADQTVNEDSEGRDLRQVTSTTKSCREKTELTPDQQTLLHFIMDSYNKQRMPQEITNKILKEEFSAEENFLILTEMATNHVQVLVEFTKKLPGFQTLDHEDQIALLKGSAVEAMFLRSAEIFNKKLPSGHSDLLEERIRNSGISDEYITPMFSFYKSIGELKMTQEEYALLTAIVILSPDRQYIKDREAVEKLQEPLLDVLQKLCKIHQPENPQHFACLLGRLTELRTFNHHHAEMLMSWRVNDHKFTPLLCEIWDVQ
Method in brief: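 Transient MRTU transfection, HepG2; 24 h dosing; RNA → RT-PCR → 6-FAM primer extension → HpaI digest → capillary electrophoresis fluorescence. Gain/loss of signal fitted relative to DMSO.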

[18] = ATG_GRE_CIS: Attagene CIS-FACTORIAL HepG2 Assay for human Glucocorticoid Response Elements (GRE) (AID 2282947); conditions: HepG2 GRE cis-reporter, Attagene multiplex mRNA; AC50: actives raise or lower the signal unless noted; outcome: actives raise or lower the signal unless noted
Method in brief: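 Following 24 h chemical exposure of transiently transfected HepG2 cells, total RNA was reverse-transcribed and reporter cDNA amplified, fluorescently labelled and sized by capillary electrophoresis. Signal gain or loss was fitted relative to DMSO vehicle.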

[19] = ATG_ISRE_CIS: Attagene CIS-FACTORIAL HepG2 Assay for human Interferon Regulatory Factor 1 (IRF1) binding to an Interferon-Stimulated Response Element (ISRE) (AID 2282948); conditions: HepG2 ISRE cis-reporter (Attagene), mRNA transcription readout; actives raise or lower the signal
Method in brief: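 Quantitation relies on labelled RT-PCR fragments separated by capillary electrophoresis. Human HepG2 cells bearing cis-promoter reporter constructs were treated 24 h; DMSO served as baseline for bidirectional fitting.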

[20] = ATG_AP_1_CIS: Attagene CIS-FACTORIAL HepG2 Assay for human Activator Protein 1 (AP-1) (AID 2282931); conditions: HepG2 Attagene cis-factorial AP-1 reporter mRNA; actives raise or lower the signal
Method in brief: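 Transient MRTU transfection of HepG2 → 24 h chemical treatment → RNA isolation, RT-PCR, 6-FAM labelling, HpaI digest → capillary electrophoresis. Fit: bidirectional, DMSO negative control.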

Compound: c1cc2cccc3c4cccc5cccc(c(c1)c23)c54
- outcome [1]: inactive
- AC50 [2]: 17.6 µM (active)
- outcome [3]: inactive
- outcome [4]: inactive
- outcome [5]: inactive
- outcome [6]: inactive
- outcome [7]: inactive
- outcome [8]: inactive
- outcome [9]: inactive
- outcome [10]: inactive
- outcome [11]: inactive
- outcome [12]: inactive
- outcome [13]: inactive
- outcome [14]: inactive
- outcome [15]: inactive
- outcome [16]: inactive
- outcome [17]: inactive
- outcome [18]: inactive
- outcome [19]: inactive

Compound: Cc1cncc(C)c1
- outcome [1]: inactive
- outcome [2]: inactive
- outcome [3]: inactive
- outcome [4]: inactive
- outcome [5]: inactive
- outcome [6]: inactive
- outcome [7]: inactive
- outcome [8]: inactive
- outcome [9]: inactive
- outcome [10]: inactive
- outcome [11]: inactive
- outcome [12]: inactive
- outcome [13]: inactive
- outcome [14]: inactive
- outcome [15]: inactive
- outcome [16]: inactive
- outcome [17]: inactive
- outcome [18]: inactive
- outcome [19]: inactive

Compound: CCOC(=O)c1nc(C(Cl)(Cl)Cl)n(-c2ccc(Cl)cc2Cl)n1
- AC50 [1]: 48.5 µM (active)
- AC50 [20]: 57.8 µM (active)
- AC50 [3]: 25.3 µM (active)
- outcome [4]: inactive
- outcome [5]: inactive
- AC50 [6]: 181 µM (active)
- outcome [7]: inactive
- outcome [8]: inactive
- AC50 [9]: 100 µM (active)
- outcome [10]: inactive
- outcome [11]: inactive
- AC50 [12]: 100 µM (active)
- outcome [13]: inactive
- outcome [14]: inactive
- outcome [15]: inactive
- AC50 [16]: 164 µM (active)
- AC50 [17]: 26.6 µM (active)
- AC50 [18]: 169 µM (active)
- AC50 [19]: 53.2 µM (active)

Compound: C=CC(C)(CCC=C(C)C)OC(C)=O (stereo unspecified)
- outcome [1]: inactive
- outcome [2]: inactive
- outcome [3]: inactive
- outcome [4]: inactive
- outcome [5]: inactive
- outcome [6]: inactive
- outcome [7]: inactive
- outcome [8]: inactive
- outcome [10]: inactive
- outcome [11]: inactive
- outcome [12]: inactive
- outcome [13]: inactive
- outcome [14]: inactive
- outcome [16]: inactive
- outcome [17]: inactive
- outcome [18]: inactive
- outcome [19]: inactive

Compound: CCCCCCC(C)(C)C(=O)O
- outcome [1]: inactive
- AC50 [20]: 137 µM (active)
- outcome [3]: inactive
- outcome [4]: inactive
- outcome [5]: inactive
- outcome [6]: inactive
- outcome [7]: inactive
- outcome [8]: inactive
- AC50 [9]: 130 µM (active)
- outcome [10]: inactive
- AC50 [11]: 27.6 µM (active)
- outcome [12]: inactive
- outcome [13]: inactive
- outcome [14]: inactive
- outcome [15]: inactive
- outcome [16]: inactive
- outcome [17]: inactive
- outcome [18]: inactive

Compound: COC(=O)C(F)(F)C(F)(F)C(F)(F)F
- outcome [1]: inactive
- outcome [2]: inactive
- outcome [3]: inactive
- outcome [4]: inactive
- outcome [5]: inactive
- outcome [6]: inactive
- outcome [7]: inactive
- outcome [8]: inactive
- outcome [9]: inactive
- outcome [10]: inactive
- outcome [11]: inactive
- outcome [13]: inactive
- outcome [14]: inactive
- outcome [15]: inactive
- outcome [17]: inactive
- outcome [18]: inactive
- outcome [19]: inactive

Compound: Cn1sccc1=O
- AC50 [1]: 74.2 µM (active)
- outcome [2]: inactive
- outcome [3]: inactive
- AC50 [4]: 34.7 µM (active)
- AC50 [5]: 168 µM (active)
- outcome [6]: inactive
- AC50 [7]: 72.4 µM (active)
- outcome [8]: inactive
- AC50 [9]: 165 µM (active)
- outcome [10]: inactive
- outcome [11]: inactive
- outcome [12]: inactive
- outcome [13]: inactive
- AC50 [16]: 148 µM (active)
- outcome [17]: inactive
- outcome [18]: inactive
- AC50 [19]: 163 µM (active)
